Source: PubChem BioAssay (several laboratories)
Bcl-xL primary: inhibitors of human Bcl-xL; Q07817; GST-Bcl-xL / FITC-Bim BH3 peptide fluorescence polarization; inhibition, % at 10.9 µM; 0.7% of 320,000 active; AID 2129;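 active = inhibition above the mean of all tested compounds plus 3 SD, cutoff set per campaign, cut at about 30% in these data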;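 also: 0% = DMSO wells and 100% = unlabeled Bim-BH3 peptide competitor; inhibitors lower millipolarization by displacing the labeled peptide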
Target sequence (Q07817 whole entry, looked up): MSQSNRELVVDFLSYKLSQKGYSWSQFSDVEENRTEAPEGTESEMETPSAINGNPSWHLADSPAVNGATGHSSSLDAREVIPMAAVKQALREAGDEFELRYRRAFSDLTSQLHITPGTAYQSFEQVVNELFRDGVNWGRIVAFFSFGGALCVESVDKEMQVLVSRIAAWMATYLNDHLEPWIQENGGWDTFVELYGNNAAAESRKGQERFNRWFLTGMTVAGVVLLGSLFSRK
Mcl1 Noxa PPI: disrupts binding of human Mcl-1 to Noxa peptide; Q07820; inhibition, % at 21.7 µM; AID 1022; 1.5% of 220,000 active; TR-FRET Mcl-1/Noxa peptide binding, 2 h;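 active = compounds that cut the protein-peptide binding signal by more than 50% relative to plate controls in a single-dose test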;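 also: His-tagged Mcl-1 with rhodamine Noxa BH3 peptide and terbium anti-His antibody; 0% = Mcl-1 plus Noxa peptide wells and 100% = peptide-only wells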
Target sequence (Q07820 whole entry, looked up): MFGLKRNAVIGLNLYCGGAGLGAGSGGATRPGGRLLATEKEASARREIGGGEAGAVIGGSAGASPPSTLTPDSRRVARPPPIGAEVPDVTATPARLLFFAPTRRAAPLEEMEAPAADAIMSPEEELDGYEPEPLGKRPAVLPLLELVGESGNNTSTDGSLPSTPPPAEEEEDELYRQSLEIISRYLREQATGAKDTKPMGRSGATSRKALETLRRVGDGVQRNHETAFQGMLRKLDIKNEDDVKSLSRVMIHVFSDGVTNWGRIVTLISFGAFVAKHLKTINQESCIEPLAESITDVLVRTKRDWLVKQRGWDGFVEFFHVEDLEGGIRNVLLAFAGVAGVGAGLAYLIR
Bim-Mcl-1: human Bim-Mcl-1 interaction inhibition | Bead-based flow cytometry, Bim peptide-Mcl-1 binding | 0.1% of 190,000 active | Q07820 | inhibition, % at 10 µM; in the data active = inhibition above about 40%;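 also: 0% = no compound tracer wells and 100% = peptide blocker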
GLD-1 RNA inh: GLD-1-TGE RNA interaction inhibition (C. elegans); purified GLD-1 + fluorescein TGE RNA, fluorescence polarization; 0.44% of 320,000 active; inhibition, % at 5.96 µM; Q17339;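 active = percent inhibition above a per-plate cutoff, the plate mean of test compounds plus 3 SD, cut at about 30% in these data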;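 also: 0% = DMSO wells with GLD-1 and probe and 100% = wells lacking GLD-1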
Mcl1-Bid inh: disrupts binding of human Mcl-1 to Bid peptide | Q07820 | TR-FRET Mcl-1/Bid-Dy647 peptide binding, 1536-well | inhibition, % at 21.7 µM | 0.97% of 220,000 active;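 active = compounds that cut the binding signal by more than half at the single screening dose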;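 also: His-tagged Mcl-1 with europium anti-His antibody binding Bid BH3 peptide; 0% = Mcl-1 plus peptide wells and 100% = peptide-only wells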
MCL1 BIM primary: MCL1-BIM-BH3 interaction inhibition (human). Q07820. GST-MCL1 / FITC-Bim-BH3 fluorescence polarization. inhibition, % at 10.9 µM. 0.68% of 320,000 active;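 active = inhibition above the mean inhibition of all tested compounds plus 3 SD, set per campaign, cut at about 40% in these data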;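 also: 0% = DMSO wells and 100% = unlabeled Bim-BH3 peptide control; higher means more loss of mP so more displacement of Bim peptide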
* hit, by the source's call; nt = no result given. Most compounds without a hit are left out; they make up all but 2.3% or so of the library.

SMILES | Bcl-xL primary | Mcl1 Noxa PPI | Bim-Mcl-1 | GLD-1 RNA inh | Mcl1-Bid inh | MCL1 BIM primary
Nc1nc(CSc2nc3ccccc3s2)nc(Nc2ccccc2)n1 | 6 | 73* | -5 | 11 | 14 | 4
O=C(CSc1nnnn1-c1ccc(C(=O)O)cc1)NC1CC1 | 2 | nt | nt | 3 | nt | 6
COc1cc(/C=N/NC(=O)CSc2nc3ccccc3n2C)cc(OC)c1OC | 3 | 24 | -1 | 4 | 8 | -1
O=[N+]([O-])c1cc(/C=N/n2c(-c3cccnc3)n[nH]c2=S)ccc1Cl | -42 | 70* | 0 | 1 | -25 | 0
Cc1ccc(NC(=O)CSc2nnc(C)n2-c2ccccc2)cc1 | -4 | 4 | -2 | -1 | -6 | 5
Cc1cc(-c2ccc(N=Nc3c(S(=O)(=O)O)cc4cc(S(=O)(=O)O)cc(N)c4c3O)c(C)c2)ccc1N=Nc1c(S(=O)(=O)O)cc2cc(S(=O)(=O)O)cc(N)c2c1O | 65* | nt | nt | 22 | nt | 96*
O=[N+]([O-])c1c(NCCCO)cc(Sc2nc3ccccc3s2)c2nonc12 | 44* | 50 | 5 | 11 | -39 | 60*
O=C(NCCc1nnc2ccc(SCC(=O)N3CCCC3)nn12)c1ccccc1 | 1 | nt | nt | -7 | nt | -1
CN(C)/C=C/C(=O)c1ccc(C(F)(F)F)cc1F | 1 | 20 | 100* | -2 | -23 | 1
O=C(NC1CC1)C1=C[C@@H](c2c[nH]c3ccccc23)C[C@@H](OCc2ccc(CO)cc2)O1 | 39* | 6 | nt | -15 | -25 | -2
Cc1ccc(-n2c(O)c(C=Nc3ccccc3-c3n[nH]c(=S)[nH]c3=O)c3ccccc3c2=O)cc1C | nt | 101* | -3 | nt | -94 | nt
COc1ccccc1NS(=O)(=O)c1cccc(NC(=O)C2CC(=O)N(Cc3ccccc3)C2)c1 (centres undefined) | -1 | 12 | 1 | 6 | 88* | 0
CCOc1ccc(S(=O)(=O)N2CCCC(C(=O)NCC3CCCO3)C2)cc1 (centres undefined) | -7 | nt | nt | 0 | nt | 17
COc1ccccc1Nc1nc(-c2cccc(N3C(=O)c4ccccc4C3=O)c2)cs1 | 3 | 20 | -2 | 3 | -38 | -3
COc1cc(/C=C(\C#N)C(=O)Nc2cccc3ncccc23)cc(OC)c1OC | 8 | 21 | -6 | -11 | -7 | 3
COc1ccc(C(=O)/C=C/c2cc(OC)c(O)c(OC)c2)c(F)c1 | 10 | 55* | -2 | -18 | 7 | 15
Cc1nn(CC(=O)Nc2ccccc2C(F)(F)F)c(=O)c2cccn12 | -3 | nt | nt | -5 | nt | -7
CN(C)CCN(C(=O)C1=COCCO1)c1nc2ccc(F)cc2s1 | 5 | nt | nt | 3 | nt | 7
CC(C)=C1C(=O)NN(c2cccc(Cl)c2)C1=O | 4 | 19 | -7 | 4 | -38 | -14
Cc1cc(NC(=O)CSc2nc(-c3cccs3)nc3ccccc23)no1 | 3 | nt | nt | -2 | nt | -4
O=C(O)C1=C[C@H](c2ccc(C(F)(F)F)cc2)C[C@H](OCc2ccc(CO)cc2)O1 | -2 | -7 | -2 | -5 | -3 | -6
COc1cc2c(cc1OC)CN(c1ccc3ccccc3n1)CC2 | -5 | nt | nt | -10 | nt | -7
O=S1(=O)CCC(NC(=S)N2CCOCC2)C1 (centres undefined) | -4 | 2 | -2 | 3 | -54 | 0
O=C(c1ccc(F)cc1)N1CCN(Cc2ccccc2Br)CC1 | 9 | 1 | -9 | 0 | 60* | 0
O=C1NC(=Nc2ccccc2)S/C1=C\c1ccccc1 | -1 | nt | nt | -3 | nt | -6
SMILES | Bcl-xL primary | Mcl1 Noxa PPI | Bim-Mcl-1 | GLD-1 RNA inh | Mcl1-Bid inh | MCL1 BIM primary
COC(=O)c1c(NC(=O)/C=C/C(=O)O)sc(Cc2ccccc2)c1C | 6 | 14 | -5 | 0 | -9 | 1
O=C(CCSCCC(=O)NCc1ccco1)NCc1ccco1 | 14 | 54* | -4 | 5 | -12 | 21
CCCCN(C(=O)CC1CCCC1)c1c(N)n(CC(C)C)c(=O)[nH]c1=O | -4 | nt | nt | 5 | nt | -11
Oc1ccc(N2CCN(c3nc(-c4cccs4)nc4ccccc34)CC2)cc1 | 32* | 94* | nt | 8 | -42 | 44*
O=C(CSc1nnc(Nc2ccccc2F)s1)NCc1ccco1 | nt | 30 | 0 | nt | -54 | nt
C#CCOCCOCCOCCNc1nc(N2CCN(C(=O)[C@H](Cc3ccc(O)cc3)n3cc([C@@H](N)C(C)CC)nn3)CC2)nc(N2CCN(C(=O)[C@H](Cc3cc4ccccc4[nH]3)n3cc([C@@H](N)C(C)CC)nn3)CC2)n1 (some centres undefined) | -7 | 44 | -2 | -5 | 69* | 0
CC(=O)c1cc(O)c2ccccc2c1O | 24 | 80* | nt | 8 | 24 | 16
Cc1cc(NS(=O)(=O)c2ccc(NC(=O)c3cc4c(=O)n5ccccc5nc4s3)cc2)nc(C)n1 | nt | 15 | 4 | nt | -25 | nt
COCC(=O)Nc1ccc([N+](=O)[O-])cc1OC | 0 | 6 | -4 | 2 | 11 | 14
Cc1ccccc1-n1nnnc1SCC(=O)c1c(N)n(C)c(=O)n(C)c1=O | -7 | 54* | nt | -3 | -40 | -12
N#C/C(=C/c1ccc(-c2cc([N+](=O)[O-])ccc2Cl)o1)C(N)=O | 8 | 70* | nt | -6 | 57* | 28
COc1ccc(Nc2nc3[nH]c(=O)cc(O)c3s2)cc1 | -3 | 36 | 0 | -9 | -67 | 1
O=[N+]([O-])c1cccc(COc2ncnc3cc([N+](=O)[O-])ccc23)c1 | -2 | 53* | nt | -1 | -50 | -1
c1ccc(N2CCN(c3nc(-c4cccs4)nc4ccccc34)CC2)cc1 | -3 | 0 | 5 | 1 | -9 | -4
CCN1CCN(Cc2c(O)ccc3c2O/C(=C\c2ccc(C)cc2)C3=O)CC1 | 40* | 6 | 0 | -1 | -5 | 29
NC(=O)c1c(NC(=O)CSc2nnc(-c3ccco3)n2-c2ccccc2)sc2c1CCC2 | 8 | 88* | 2 | 3 | -54 | 29
Cc1cc(C)c2c(c1)C1C=CCC1C(c1ccc(S(=O)(=O)N3CCOCC3)cc1)N2 (centres undefined) | 12 | 95* | 0 | 4 | 70* | 36
CCCn1c(C)nc2c(c1=O)c1nc3ccccc3nc1n2CCC1=CCCCC1 | 21 | 11 | 0 | 10 | 6 | 16
COc1ccc(-c2nc3oc4cc(OC)ccc4c(=O)c3c(=O)n2Cc2ccco2)cc1 | 10 | 52* | -5 | 10 | 28 | 6
